# Values without a mark were called inactive.
# How the values were obtained:
# Assay in all cases: log2 ratio of Biotin-Ahx-Ub-VS probe labelling (fragment/DMSO); higher = less target engagement (more negative = stronger competition), active = hit call of the paper (q ≤ 0.05, log2 ratio ≤ -1)
# Details in all cases: compound concentration: 200 uM; treatment time: 3 h
# ALG13 = target: T1, ALG13 (UniProt Q9NP73)
# T1 sequence (whole entry): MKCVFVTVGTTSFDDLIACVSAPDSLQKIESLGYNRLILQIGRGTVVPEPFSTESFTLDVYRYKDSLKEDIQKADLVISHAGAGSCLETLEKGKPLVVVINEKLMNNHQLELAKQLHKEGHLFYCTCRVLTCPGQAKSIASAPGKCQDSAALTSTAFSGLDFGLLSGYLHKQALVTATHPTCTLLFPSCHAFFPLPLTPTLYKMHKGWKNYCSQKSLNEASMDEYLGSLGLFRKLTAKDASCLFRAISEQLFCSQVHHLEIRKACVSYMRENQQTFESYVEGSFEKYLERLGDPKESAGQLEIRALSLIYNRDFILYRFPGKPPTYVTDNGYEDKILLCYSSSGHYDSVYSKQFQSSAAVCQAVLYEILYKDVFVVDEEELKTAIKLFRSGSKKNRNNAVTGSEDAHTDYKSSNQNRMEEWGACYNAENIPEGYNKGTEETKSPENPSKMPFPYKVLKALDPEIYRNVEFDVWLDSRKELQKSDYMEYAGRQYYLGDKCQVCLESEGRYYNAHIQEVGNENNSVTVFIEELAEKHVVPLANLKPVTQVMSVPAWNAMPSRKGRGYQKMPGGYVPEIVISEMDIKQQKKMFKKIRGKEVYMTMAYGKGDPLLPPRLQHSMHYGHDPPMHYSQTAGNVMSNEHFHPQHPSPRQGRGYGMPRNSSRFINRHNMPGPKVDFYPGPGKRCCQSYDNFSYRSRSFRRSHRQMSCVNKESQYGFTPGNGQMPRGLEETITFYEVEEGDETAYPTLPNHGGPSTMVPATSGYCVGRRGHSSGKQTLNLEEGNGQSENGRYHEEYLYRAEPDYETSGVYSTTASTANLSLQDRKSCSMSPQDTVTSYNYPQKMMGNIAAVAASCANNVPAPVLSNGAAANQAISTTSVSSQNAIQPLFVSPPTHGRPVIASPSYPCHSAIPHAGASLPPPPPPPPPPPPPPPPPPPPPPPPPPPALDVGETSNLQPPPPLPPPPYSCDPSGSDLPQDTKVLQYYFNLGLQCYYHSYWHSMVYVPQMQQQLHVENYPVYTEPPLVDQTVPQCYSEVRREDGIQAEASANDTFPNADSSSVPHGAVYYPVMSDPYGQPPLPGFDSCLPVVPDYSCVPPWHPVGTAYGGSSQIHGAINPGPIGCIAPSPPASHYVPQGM
# How it was run: (§1)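 Using Biotin-Ahx-Ub-VS at 0.5 µM final for 1 h, DUBs were labelled in HEK293T lysate (495 µg per sample) that had first been treated in triplicate with fragment at 200 µM or vehicle for 3 h. NeutrAvidin enrichment, LysC and trypsin digestion and diaPASEF LC-MS/MS followed. Spectronaut label-free quantities were global-median-normalised. Values are average log2 fragment/vehicle ratios by unpaired t-test, using proteins with ≥2 unique peptides.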
# ATXN3 = ATXN3 (UniProt P54252)
# How it was run: as §1
# BAP1 = target: T2, BAP1 (UniProt Q92560)
# T2 sequence (whole entry): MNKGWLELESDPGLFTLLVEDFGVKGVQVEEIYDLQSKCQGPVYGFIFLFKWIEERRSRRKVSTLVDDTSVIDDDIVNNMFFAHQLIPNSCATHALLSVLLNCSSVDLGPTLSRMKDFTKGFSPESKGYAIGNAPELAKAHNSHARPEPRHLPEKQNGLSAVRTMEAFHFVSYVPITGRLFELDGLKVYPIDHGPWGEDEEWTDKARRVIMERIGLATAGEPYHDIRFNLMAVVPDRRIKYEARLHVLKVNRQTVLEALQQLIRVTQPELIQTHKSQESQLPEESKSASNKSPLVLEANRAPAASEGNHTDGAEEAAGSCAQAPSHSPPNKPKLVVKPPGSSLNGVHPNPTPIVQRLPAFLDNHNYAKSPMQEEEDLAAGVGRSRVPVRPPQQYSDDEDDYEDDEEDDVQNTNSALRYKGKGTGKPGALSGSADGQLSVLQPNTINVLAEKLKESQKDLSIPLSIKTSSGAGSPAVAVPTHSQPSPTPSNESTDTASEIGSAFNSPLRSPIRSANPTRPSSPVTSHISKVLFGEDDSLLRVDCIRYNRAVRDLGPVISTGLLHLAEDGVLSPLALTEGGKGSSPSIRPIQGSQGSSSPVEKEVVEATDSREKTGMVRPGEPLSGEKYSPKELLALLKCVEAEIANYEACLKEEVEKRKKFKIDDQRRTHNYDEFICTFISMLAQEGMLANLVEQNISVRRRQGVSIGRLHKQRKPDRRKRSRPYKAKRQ
# How it was run: as §1
# EIF3F = EIF3F (UniProt O00303)
# How it was run: as §1
# EIF3H = EIF3H (UniProt O15372)
# How it was run: as §1
# FAM105A = target: T3, FAM105A (UniProt Q9NUU6)
# T3 sequence (whole entry): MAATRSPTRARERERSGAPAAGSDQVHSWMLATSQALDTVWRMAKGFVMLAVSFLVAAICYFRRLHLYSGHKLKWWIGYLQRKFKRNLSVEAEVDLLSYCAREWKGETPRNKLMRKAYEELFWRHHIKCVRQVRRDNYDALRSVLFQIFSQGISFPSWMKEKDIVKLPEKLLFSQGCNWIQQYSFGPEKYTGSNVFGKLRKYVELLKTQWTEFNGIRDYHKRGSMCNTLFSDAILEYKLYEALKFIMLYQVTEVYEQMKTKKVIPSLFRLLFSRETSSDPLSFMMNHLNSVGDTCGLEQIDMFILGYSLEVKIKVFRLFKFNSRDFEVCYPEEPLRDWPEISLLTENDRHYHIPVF
# How it was run: as §1
# OTUB1 = OTUB1 (UniProt Q96FW1)
# How it was run: as §1
# OTUD4 = target: T4, OTUD4 (UniProt Q01804)
# T4 sequence (whole entry): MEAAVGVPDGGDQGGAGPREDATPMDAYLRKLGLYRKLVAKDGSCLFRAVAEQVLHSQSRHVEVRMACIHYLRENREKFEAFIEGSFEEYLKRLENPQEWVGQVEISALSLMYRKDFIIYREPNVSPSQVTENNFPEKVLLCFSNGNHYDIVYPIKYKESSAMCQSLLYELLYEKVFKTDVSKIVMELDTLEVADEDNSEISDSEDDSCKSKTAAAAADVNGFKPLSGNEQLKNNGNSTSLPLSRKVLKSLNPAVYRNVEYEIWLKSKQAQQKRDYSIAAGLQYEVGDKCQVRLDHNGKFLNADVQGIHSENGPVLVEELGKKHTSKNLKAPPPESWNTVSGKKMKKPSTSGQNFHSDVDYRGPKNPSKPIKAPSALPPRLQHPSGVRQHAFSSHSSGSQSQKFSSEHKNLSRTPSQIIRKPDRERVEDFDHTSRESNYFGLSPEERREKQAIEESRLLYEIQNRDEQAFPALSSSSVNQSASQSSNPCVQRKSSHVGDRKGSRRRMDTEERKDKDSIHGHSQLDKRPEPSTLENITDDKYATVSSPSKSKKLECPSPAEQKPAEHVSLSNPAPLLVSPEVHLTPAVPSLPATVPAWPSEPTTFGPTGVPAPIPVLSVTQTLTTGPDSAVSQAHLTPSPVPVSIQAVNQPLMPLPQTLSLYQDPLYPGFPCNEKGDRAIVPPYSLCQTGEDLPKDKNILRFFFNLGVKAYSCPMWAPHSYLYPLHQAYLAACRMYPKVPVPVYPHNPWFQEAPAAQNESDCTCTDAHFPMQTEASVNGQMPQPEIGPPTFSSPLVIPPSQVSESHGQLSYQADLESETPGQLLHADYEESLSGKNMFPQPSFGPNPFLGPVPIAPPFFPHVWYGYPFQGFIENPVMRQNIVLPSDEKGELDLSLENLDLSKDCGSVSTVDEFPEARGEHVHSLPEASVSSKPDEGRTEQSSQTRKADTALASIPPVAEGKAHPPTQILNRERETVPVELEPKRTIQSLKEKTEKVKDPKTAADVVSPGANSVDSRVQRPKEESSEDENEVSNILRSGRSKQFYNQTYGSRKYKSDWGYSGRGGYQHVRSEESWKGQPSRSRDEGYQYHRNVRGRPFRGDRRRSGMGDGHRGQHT
# How it was run: as §1
# OTUD5 = target: T5, OTUD5 (UniProt Q96G74)
# T5 sequence (whole entry): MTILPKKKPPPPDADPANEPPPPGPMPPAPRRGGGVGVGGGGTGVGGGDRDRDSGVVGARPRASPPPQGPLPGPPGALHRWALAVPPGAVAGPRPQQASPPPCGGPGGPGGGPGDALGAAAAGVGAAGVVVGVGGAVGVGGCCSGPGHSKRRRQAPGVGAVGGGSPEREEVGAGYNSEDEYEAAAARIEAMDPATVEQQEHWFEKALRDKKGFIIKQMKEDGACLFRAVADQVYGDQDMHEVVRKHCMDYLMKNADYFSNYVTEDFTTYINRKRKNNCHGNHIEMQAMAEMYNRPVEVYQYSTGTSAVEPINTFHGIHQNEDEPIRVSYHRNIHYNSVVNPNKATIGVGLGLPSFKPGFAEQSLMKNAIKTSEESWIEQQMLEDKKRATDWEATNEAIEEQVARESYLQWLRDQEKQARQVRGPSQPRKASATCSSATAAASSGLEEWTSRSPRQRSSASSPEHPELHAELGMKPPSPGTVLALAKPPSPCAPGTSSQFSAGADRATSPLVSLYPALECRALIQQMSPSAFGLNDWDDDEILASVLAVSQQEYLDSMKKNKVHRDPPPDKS
# How it was run: as §1
# Chain of ATXN3 (P54252 whole entry): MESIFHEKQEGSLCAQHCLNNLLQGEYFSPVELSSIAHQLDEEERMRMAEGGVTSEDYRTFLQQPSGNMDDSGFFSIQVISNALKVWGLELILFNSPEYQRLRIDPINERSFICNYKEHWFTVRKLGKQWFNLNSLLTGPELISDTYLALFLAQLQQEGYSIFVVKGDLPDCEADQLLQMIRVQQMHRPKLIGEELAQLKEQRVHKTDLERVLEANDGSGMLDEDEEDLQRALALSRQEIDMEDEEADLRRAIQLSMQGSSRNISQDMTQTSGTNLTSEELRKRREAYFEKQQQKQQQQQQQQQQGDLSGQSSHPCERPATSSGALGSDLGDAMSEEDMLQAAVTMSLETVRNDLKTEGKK
# Chain of OTUB1 (Q96FW1 whole entry): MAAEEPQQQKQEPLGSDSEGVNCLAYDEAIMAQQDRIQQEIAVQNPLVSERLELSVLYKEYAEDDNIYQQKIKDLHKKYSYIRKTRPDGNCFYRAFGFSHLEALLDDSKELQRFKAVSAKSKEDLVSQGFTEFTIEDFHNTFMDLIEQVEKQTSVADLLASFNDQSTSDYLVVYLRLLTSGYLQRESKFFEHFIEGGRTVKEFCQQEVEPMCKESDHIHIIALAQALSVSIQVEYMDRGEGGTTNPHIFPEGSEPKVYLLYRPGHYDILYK
# Chain of EIF3F (O00303 whole entry): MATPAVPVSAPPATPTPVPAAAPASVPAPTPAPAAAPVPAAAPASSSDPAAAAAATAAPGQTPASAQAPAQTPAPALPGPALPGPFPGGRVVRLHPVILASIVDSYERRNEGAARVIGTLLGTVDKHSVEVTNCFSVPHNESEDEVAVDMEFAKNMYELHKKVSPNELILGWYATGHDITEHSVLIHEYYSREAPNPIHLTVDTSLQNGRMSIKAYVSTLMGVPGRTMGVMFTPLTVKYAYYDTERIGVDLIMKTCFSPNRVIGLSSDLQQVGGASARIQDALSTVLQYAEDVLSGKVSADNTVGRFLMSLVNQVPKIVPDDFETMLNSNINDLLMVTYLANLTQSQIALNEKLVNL
# Chain of EIF3H (O15372 whole entry): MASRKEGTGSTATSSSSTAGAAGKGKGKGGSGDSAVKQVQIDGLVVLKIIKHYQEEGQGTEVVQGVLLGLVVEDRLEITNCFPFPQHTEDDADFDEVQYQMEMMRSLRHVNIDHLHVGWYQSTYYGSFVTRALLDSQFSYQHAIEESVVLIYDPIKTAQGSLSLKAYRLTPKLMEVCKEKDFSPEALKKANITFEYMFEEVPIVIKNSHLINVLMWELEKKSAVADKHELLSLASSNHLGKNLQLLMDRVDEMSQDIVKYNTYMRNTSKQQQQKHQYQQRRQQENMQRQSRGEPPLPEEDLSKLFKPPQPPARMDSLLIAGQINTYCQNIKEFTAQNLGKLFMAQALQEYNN
smiles,measurement,setting,value
Cc1ccc(CN(CCO)C(=O)CCl)cc1,log2 ratio of Biotin-Ahx-Ub-VS probe labelling,ALG13,0.163
same,log2 ratio of Biotin-Ahx-Ub-VS probe labelling,ATXN3,-0.225
same,log2 ratio of Biotin-Ahx-Ub-VS probe labelling,BAP1,-1.12 (active)
same,log2 ratio of Biotin-Ahx-Ub-VS probe labelling,EIF3F,0.0155
same,log2 ratio of Biotin-Ahx-Ub-VS probe labelling,EIF3H,0.0625
same,log2 ratio of Biotin-Ahx-Ub-VS probe labelling,FAM105A,0.0195
same,log2 ratio of Biotin-Ahx-Ub-VS probe labelling,OTUB1,-0.0318
same,log2 ratio of Biotin-Ahx-Ub-VS probe labelling,OTUD4,-0.355
same,log2 ratio of Biotin-Ahx-Ub-VS probe labelling,OTUD5,-0.372

# — the supplement of paper PMC11732987, “Enantioselective OTUD7B fragment discovery through chemoproteomics screening and high-throughput optimisation” (Communications Chemistry, 2025)
